“And” between values parts separate entries of the source, which are not always exact repeats. Equal values may be shown once. Results filed as inconclusive are left out. A call without a number means that no potency is given here. Values without a mark were called inactive. The source made the active and inactive calls. Calls follow the shape of the dose curve; as a rule, active = well fitted inhibition curve with a large enough effect in the repeat runs; inconclusive = weak or mixed curves; inactive = flat fitted curve, though single readings scatter.
Experiment: qHTS assay to identify small molecule HDAC inhibitors (AID 1259364); also: nearly all actives have a fitted effect of over 45% in size; as to activity change, negative = inhibition: top concentration of the series differs between compounds
Details: HCT-116 HDAC-Glo I/II luminescence, 2 h; series mostly up to 92.4 µM; activity change, negative = inhibition: at the top concentration
Excerpt: U.S. Tox21 Program National Center for Advancing Translational Sciences [NCATS] NIH Chemical Genomics Center [NCGC] U.S. Environmental Protection Agency [EPA] National Institutes of Environmental Health Sciences [NIEHS] National Toxicology Program [NTP] U.S. Food and Drug Administration [FDA] Tox21 Assay Overview: Histone deacetylases (HDACs) are a group of epigenetic enzymes that regulate gene expression by histone deacetylation. HDACs are capable of introducing epigenetic modifications and such aberrations contribute to the onset and progression of several human diseases, thus making HDACs a popular therapeutic target. For identifying endogenous class I/II HDAC inhibitors a homogenous, luminogenic HDAC I/II cell based assay was used to measure the relative activity of class I and II HDACs from cells. Wild type HCT-116 cells were used to screen Tox21 libraries for identifying class I/II HDAC inhibitors.
Tox21 Assay Protocol Summary: HCT-116 cells were dispensed at 1,500 per well in 5uL of culture medium into white solid bottom 1536-well plates (Greiner Bio-One, Monroe, NC) using a Multidrop Combi (Thermo Scientific, Waltham, MA) dispenser. The assay plates were incubated at 37 C and 5% CO2 for an overnight, and then 23nL of compounds dissolved in DMSO and positive control were transferred using a Pintool station (Wako, San Diego, CA). The assay plates were incubated at 37C and 5% CO2 for 2hr. After compound treatment, 4uL of HDAC-Glo reagent (Promega Corporation, Madison, WI) was added to each well of the assay plates using Flying Reagent Dispenser (FRD, Aurora Discovery, San Diego, CA) and incubated the assay plates at room temperature for 30min. The luminescence signal was quantified using a ViewLux plate reader (Perkin Elmer, Shelton, CT).
With `COc1ccc(Cl)cc1C(=O)NCCc1ccc(S(=O)(=O)NC(=O)NC2CCCCC2)cc1` the Potency was “inactive”.
With `O=C=NCCCCCCN=C=O` the Potency was “inactive”.
With `C=C(C)C(=O)OCCOCCOCCOC(=O)C(=C)C` the Potency was “inactive”.
With `CC(=O)OCC(=O)[C@@]12N=C(C)O[C@@H]1C[C@H]1[C@@H]3CCC4=CC(=O)C=C[C@]4(C)[C@H]3[C@@H](O)C[C@@]12C` the Potency was “inactive”.
For `COc1ccc2cc([C@H](C)C(=O)O)ccc2c1`, the Potency was “inactive”.
With `CC(O)COCC(C)O` (stereo not given) the Potency was “inactive”.
In the case of `C[C@H]1C[C@H]2[C@@H]3CCC4=CC(=O)C=C[C@]4(C)[C@@]3(F)[C@@H](O)C[C@]2(C)[C@@]1(O)C(=O)CO`, the Potency is reported as “inactive”.
In the case of `C=C(C)C(=O)Nc1ccc(Cl)c(Cl)c1`, the Potency is reported as “inactive”.
With `C[C@H]1C[C@@H]2[C@H]([C@@H](O)C[C@@]3(C)[C@H]2CC[C@]3(O)C(=O)CO)[C@@]2(C)C=CC(=O)C=C12` the Potency was “inactive”.
In the case of `Cc1cccc(O)c1`, the Potency is reported as “inactive”.
In the case of `CCCCOC(=O)COc1ccc(Cl)cc1Cl`, the Potency is reported as “inactive”.
For `CCCCCCCCCCCCCCCO`, the Potency was “inactive”.
For `CC(C)(C)[C@@H](O)[C@@H](Cc1ccc(Cl)cc1)n1cncn1`, the Potency was “inactive”.
In the case of `ON=C1CCCCC1`, the Potency is reported as “inactive”.
In the case of `CCN(CC)c1ccc(C(=O)c2ccccc2C(=O)O)c(O)c1`, the Potency is reported as “inactive”.
In the case of `CCCCCCCCCC`, the Potency is reported as “inactive”.
For `CCCCCC1=CCCC1=O`, the Potency was “inactive”.
For `CCCSc1ccc2nc(NC(=O)OC)[nH]c2c1`, the Potency was 6.11 µM (active) and 10.6 µM (active).
For `O=S(=O)(O)c1ccc2ccccc2c1`, the Potency was “inactive”.
In the case of `CCCCC(CC)COC(=O)C(C#N)=C(c1ccccc1)c1ccccc1` (stereo not given), the Potency is reported as “inactive”.
In the case of `CC(C)(N)CO`, the Potency is reported as “inactive”.
In the case of `N[C@@H](Cc1cc(I)c(Oc2cc(I)c(O)c(I)c2)c(I)c1)C(=O)O`, the Potency is reported as “inactive”.
With `C/C=C1/CC2C=CC1C2` (stereo not given) the Potency was “inactive”.
In the case of `CCOC(=O)NNc1nncc2ccccc12`, the Potency is reported as “inactive”.
In the case of `CN(C)CCC(c1ccccc1)c1ccccn1` (stereo not given), the Potency is reported as “inactive”.
For `COc1cc(Cc2cnc(N)nc2N)cc(OC)c1OC`, the Potency was “inactive”.
For `O=[N+]([O-])c1ccc(/C=C/c2ccc([N+](=O)[O-])cc2S(=O)(=O)O)c(S(=O)(=O)O)c1`, the Potency was “inactive”.
For `CC(C)CC(=O)CC(C)C`, the Potency was “inactive”.
In the case of `Oc1cccc2ccccc12`, the Potency is reported as “inactive”.
With `CCCCCCCC(=O)OC` the Potency was “inactive”.
With `OCc1cccnc1` the Potency was “inactive”.
In the case of `O=C(Oc1ccccc1)c1ccccc1`, the “activity change, negative = inhibition” value is reported as 4.75%.
For `CCCCCCCCC/C=C/CC1CC(=O)OC1=O` (stereo not given), the Potency was “inactive”.
For `O=C(O)[C@H](O)[C@@H](O)[C@H](O)[C@H](O)CO`, the Potency was “inactive”.
With `OCCOCCOCCO` the Potency was “inactive”.
In the case of `CC1=C(C)S(=O)(=O)CCS1(=O)=O`, the Potency is reported as “inactive”.
With `CC[C@H](C)C(=O)O[C@H]1C[C@@H](C)C=C2C=C[C@H](C)[C@H](CC[C@@H]3C[C@@H](O)CC(=O)O3)[C@H]21` the Potency was “inactive”.
With `CCCC(C)=O` the Potency was “inactive”.
In the case of `C=CCOC(=O)c1ccccc1C(=O)OCC=C`, the Potency is reported as “inactive”.
In the case of `CN(C)CCOCCN(C)C`, the Potency is reported as “inactive”.

Reference: PubChem BioAssay (Tox21)
Potency is read from the fitted curve at half-maximal effect.
